We go through 21 molecules from PubChem BioAssay (EPA / NIEHS).

Results filed as inconclusive are left out. Some compounds were tested as several samples or in several runs, with calls that do not always agree. Active and inactive are the calls of the source. The calls were made as follows, unless noted: active = hit-call score of the fitted dose curve at least 0.9, where 1 is the maximum; inactive = score below 0.9.

The target in experiment [1] is Oxysterols receptor LXR-alpha (Homo sapiens) (UniProt Q13133). Kind of experiment: ATG_LXRa_TRANS: Attagene TRANS-FACTORIAL HepG2 Assay for human Liver X Receptor alpha (LXRa) (AID 2282980; active = hit-call score of the fitted dose curve at least 0.9, where 1 is the maximum). As to conditions: HepG2 Attagene TRANS reporter, LXRa transactivation. In short, it runs like this:
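In this multiplexed TRANS system, compounds act on HepG2 cells carrying GAL4-UAS reporter units and a receptor-GAL4 fusion for 24 h. Induced reporter RNA is amplified, fluorescently labelled and sized by capillary electrophoresis, with DMSO as baseline.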

A short description of experiment [2]: ATG_M_06_TRANS: Attagene TRANS-FACTORIAL HepG2 Assay for M06 Transcription Factor (Internal Marker) (AID 2282983; active = hit-call score of the fitted dose curve at least 0.9, where 1 is the maximum;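 also: reporter transcript level by RT-PCR then capillary electrophoresis fluorescence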). As to conditions: HepG2 Attagene TRANS M06 internal marker reporter. In short, it runs like this:
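Internal-marker background readout from a multiplexed TRANS reporter system in HepG2; 24 h dosing; mRNA induction quantified by RT-PCR plus capillary electrophoresis fluorescence; DMSO as negative control and baseline.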

Experiment [3] has as its target Nuclear receptor subfamily 4 group A member 2 (Homo sapiens) (UniProt P43354). Kind of experiment: ATG_NURR1_TRANS: Attagene TRANS-FACTORIAL HepG2 Assay for human Nuclear Receptor Related Protein 1 (NURR1) (AID 2282985; active = hit-call score of the fitted dose curve at least 0.9, where 1 is the maximum). The following applies: HepG2 Attagene TRANS reporter, mRNA readout. The method, boiled down: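 HepG2 / transient MRTU transfection / 24 h compound exposure / RT-PCR + CE fluorescence of reporter mRNA / gain-of-signal vs DMSO.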

In experiment [4] the target is Transcriptional activator Myb (Homo sapiens) (UniProt P10242). Kind of experiment: ATG_Myb_CIS: Attagene CIS-FACTORIAL HepG2 Assay for human Myeloblastosis (Myb) Proto-Oncogene Transcription Factor (AID 2282986). As to conditions: HepG2 Attagene CIS-FACTORIAL Myb reporter transcription; actives raise or lower the signal. In short, it runs like this:
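Transiently transfected HepG2 cells, treated 24 h. Reporter mRNA quantified by RT-PCR/capillary electrophoresis; bidirectional fit relative to DMSO.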

Experiment [5] concerns the target Nuclear respiratory factor 1 (Homo sapiens) (UniProt Q16656). Nature of the experiment: ATG_NRF1_CIS: Attagene CIS-FACTORIAL HepG2 Assay for human Nuclear Respiratory Factor 1 (NRF1) Orphan Gene (AID 2282987). The following applies: HepG2 NRF1 cis-element reporter, Attagene multiplex; actives raise or lower the signal. The method, boiled down:
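Cells (HepG2, transient MRTU transfection) are exposed to compound for 24 h, then RNA isolated and reporter mRNA amplified and fluorescently labelled. Fragments are separated by capillary electrophoresis; signal change is fitted bidirectionally relative to DMSO.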

Experiment [6] in a line: ATG_NFI_CIS: Attagene CIS-FACTORIAL HepG2 Assay for human Nuclear Factor I (NFI) (AID 2282989). As to conditions: HepG2 cis-regulatory reporter, NFI response element transcription; actives raise or lower the signal. In short, it runs like this:
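HepG2 cells transiently transfected with cis-element-driven multiplexed reporter transcription units, dosed for 24 h. Reporter mRNA quantified by RT-PCR, fluorescent labelling, HpaI digestion and capillary electrophoresis; bidirectional fit versus DMSO baseline.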

Experiment [7] addresses Myc proto-oncogene protein (Homo sapiens) (UniProt P01106). Kind of experiment: ATG_Myc_CIS: Attagene CIS-FACTORIAL HepG2 Assay for human Myelocytomatosis (Myc) Proto-Oncogene Transcription Factor (AID 2282990). As to conditions: HepG2, Attagene cis-reporter transcription factor activity; actives raise or lower the signal. In short, it runs like this: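 Transiently transfected HepG2 cells bearing cis-promoter reporter units for endogenous transcription factors; 24 h exposure. Reporter mRNA measured by RT-PCR, 6-FAM primer extension, HpaI cut and capillary electrophoresis; bidirectional fit relative to DMSO.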

Experiment [8] in a line: ATG_NRF2_ARE_CIS: Attagene CIS-FACTORIAL HepG2 Assay for human Nuclear Factor Erythroid 2 Related Factor 2 (NFR2) response to Antioxidant Response Elements (ARE) (AID 2282992).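 As to AC50: reporter mRNA level measured by RT-PCR and capillary electrophoresis fluorescence.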 As to conditions: HepG2 Attagene ARE/NRF2 reporter, transcription factor activity; actives raise or lower the signal. The method, boiled down:
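Transient MRTU transfection of HepG2; 24 h compound exposure; TriZol RNA, RT with oligo(dT), PCR, 6-FAM primer extension, HpaI cut, CE. Bidirectional fit vs DMSO.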

Experiment [9] can be described thus: ATG_M_32_TRANS: Attagene TRANS-FACTORIAL HepG2 Assay for M32 Transcription Factor (Internal Marker) (AID 2282984; active = hit-call score of the fitted dose curve at least 0.9, where 1 is the maximum;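 also: transcript level of a background control reporter unit measured by RT-PCR and capillary electrophoresis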). The following applies: HepG2 Attagene TRANS M32 internal marker reporter. In short, it runs like this: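 Capillary electrophoresis of 6-FAM-labelled reporter fragments gives the signal; data fitted for gain over DMSO negative control. Source: HepG2 cells bearing transient multiple reporter transcription units, 24 h exposure.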

Experiment [10] in a line: ATG_NF_kB_CIS: Attagene CIS-FACTORIAL HepG2 Assay for human Nuclear Factor Kappa B (NF-kB) (AID 2282991). The following applies: HepG2 Attagene cis-factorial NF-kB reporter mRNA; actives raise or lower the signal. In short, it runs like this:
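Measures mRNA induction of an NF-kB-responsive cis-element reporter in HepG2 cells transfected with multiple reporter units, sampled 24 h post-dosing; quantified by fluorescence after RT-PCR and capillary electrophoresis, fitted for activation or inhibition against DMSO.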

Chain of Myc proto-oncogene protein (Homo sapiens) (P01106 whole entry, looked up): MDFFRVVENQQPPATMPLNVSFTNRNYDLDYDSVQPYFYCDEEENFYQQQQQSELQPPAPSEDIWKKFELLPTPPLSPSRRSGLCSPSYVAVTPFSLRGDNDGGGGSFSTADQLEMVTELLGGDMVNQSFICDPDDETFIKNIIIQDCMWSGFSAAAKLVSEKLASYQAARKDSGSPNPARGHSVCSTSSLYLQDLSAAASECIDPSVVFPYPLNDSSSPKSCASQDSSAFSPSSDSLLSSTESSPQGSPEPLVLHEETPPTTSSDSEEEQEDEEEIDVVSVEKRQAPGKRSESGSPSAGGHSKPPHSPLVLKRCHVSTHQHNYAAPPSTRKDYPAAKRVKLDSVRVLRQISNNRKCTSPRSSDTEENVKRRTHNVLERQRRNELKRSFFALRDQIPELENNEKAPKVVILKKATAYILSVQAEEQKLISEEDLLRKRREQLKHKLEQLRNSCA
Chain of Oxysterols receptor LXR-alpha (Homo sapiens) (Q13133 whole entry, looked up, the tested form may be a part): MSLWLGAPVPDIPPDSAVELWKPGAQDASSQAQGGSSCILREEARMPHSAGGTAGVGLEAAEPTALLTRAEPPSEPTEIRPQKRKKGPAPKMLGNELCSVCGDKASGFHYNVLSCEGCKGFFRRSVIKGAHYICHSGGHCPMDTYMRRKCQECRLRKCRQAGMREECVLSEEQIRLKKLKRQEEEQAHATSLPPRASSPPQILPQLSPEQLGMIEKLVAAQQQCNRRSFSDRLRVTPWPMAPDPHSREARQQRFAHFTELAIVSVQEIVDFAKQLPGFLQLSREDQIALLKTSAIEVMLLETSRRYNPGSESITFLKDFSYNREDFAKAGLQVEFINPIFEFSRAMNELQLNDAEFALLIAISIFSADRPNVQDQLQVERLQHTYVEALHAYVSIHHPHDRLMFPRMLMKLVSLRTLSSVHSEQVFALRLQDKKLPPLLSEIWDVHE
Chain of Transcriptional activator Myb (Homo sapiens) (P10242 whole entry, looked up): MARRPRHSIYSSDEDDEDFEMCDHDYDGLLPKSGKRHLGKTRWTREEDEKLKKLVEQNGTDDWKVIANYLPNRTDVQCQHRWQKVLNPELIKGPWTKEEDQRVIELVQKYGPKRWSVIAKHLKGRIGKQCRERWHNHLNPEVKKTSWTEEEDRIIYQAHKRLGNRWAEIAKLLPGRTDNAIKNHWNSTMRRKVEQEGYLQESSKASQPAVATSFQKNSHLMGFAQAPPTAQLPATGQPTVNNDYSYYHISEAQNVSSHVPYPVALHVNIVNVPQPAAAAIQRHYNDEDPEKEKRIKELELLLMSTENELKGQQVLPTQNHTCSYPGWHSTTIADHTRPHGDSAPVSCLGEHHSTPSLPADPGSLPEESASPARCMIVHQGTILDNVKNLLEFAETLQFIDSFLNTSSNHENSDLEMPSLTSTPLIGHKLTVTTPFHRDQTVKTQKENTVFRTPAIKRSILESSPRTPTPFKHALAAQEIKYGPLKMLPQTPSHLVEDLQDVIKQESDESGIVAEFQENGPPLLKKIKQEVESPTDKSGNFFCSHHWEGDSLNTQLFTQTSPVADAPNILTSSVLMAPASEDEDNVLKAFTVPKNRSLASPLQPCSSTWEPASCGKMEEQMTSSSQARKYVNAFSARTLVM
Chain of Nuclear receptor subfamily 4 group A member 2 (Homo sapiens) (P43354 whole entry, looked up): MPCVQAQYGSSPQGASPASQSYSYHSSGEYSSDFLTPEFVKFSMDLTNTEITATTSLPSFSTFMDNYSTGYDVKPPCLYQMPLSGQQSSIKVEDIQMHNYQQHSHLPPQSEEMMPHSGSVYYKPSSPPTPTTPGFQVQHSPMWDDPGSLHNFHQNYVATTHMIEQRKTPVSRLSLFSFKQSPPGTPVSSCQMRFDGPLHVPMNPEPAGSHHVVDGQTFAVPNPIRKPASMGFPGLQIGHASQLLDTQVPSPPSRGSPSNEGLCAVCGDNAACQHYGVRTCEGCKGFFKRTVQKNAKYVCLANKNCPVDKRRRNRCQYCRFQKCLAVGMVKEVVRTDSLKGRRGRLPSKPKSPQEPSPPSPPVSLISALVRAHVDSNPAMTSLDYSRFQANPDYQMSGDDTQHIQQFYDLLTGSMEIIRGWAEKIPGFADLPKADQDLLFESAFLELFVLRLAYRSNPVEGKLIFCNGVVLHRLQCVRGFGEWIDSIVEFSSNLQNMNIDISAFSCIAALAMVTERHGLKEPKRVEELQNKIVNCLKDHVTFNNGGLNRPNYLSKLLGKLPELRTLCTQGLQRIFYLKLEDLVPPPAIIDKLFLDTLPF
Chain of Nuclear respiratory factor 1 (Homo sapiens) (Q16656 whole entry, looked up, the tested form may be a part): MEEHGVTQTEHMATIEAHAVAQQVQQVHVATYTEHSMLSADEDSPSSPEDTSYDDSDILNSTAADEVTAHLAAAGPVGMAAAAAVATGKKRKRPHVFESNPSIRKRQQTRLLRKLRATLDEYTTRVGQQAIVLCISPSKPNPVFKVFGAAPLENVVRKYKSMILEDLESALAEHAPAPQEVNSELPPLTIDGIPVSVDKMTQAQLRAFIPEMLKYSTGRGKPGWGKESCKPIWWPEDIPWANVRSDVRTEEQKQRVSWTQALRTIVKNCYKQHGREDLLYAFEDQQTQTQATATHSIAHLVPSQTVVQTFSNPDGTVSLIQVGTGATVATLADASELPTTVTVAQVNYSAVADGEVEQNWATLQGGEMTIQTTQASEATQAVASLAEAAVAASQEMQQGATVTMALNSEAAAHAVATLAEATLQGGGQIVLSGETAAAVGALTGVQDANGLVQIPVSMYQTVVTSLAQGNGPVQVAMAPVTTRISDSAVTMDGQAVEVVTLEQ

The term AC50 denotes the concentration at which the activity in the assay is half-maximal. `Nc1nc(=S)c2[nH]cnc2[nH]1`: the molecule was called inactive in [1], in [2], in experiment [3], in experiment [4], in experiment [5] and in experiment [6]. In experiment [7], the call was inactive. For the same molecule, in [8], the AC50 is 2.69 µM (active).

For `COc1ccc(C(=O)Nc2nc3ccccc3c(NCc3ccccc3)c2C#N)cc1`, the outcome in experiment [1], in experiment [3], in experiment [4], in experiment [5] and in experiment [7] was inactive. Also, the AC50 in experiment [8] is 0.952 µM (active).

As for `CC(C)(O)c1ccc(CNC(=O)c2cccnc2Oc2ccc(F)cc2)cc1`, the result in experiment [1], in experiment [9], in experiment [4], in experiment [5] and in [7] was inactive. In addition, in experiment [8], the half-maximal activity concentration (AC50) is 40.7 µM (active).

Turning to `CCCC[C@H]1CN(CC2CCOCC2)C(=O)OC12CCN(C1(C)CCN(C(=O)c3c(C)ncnc3C)CC1)CC2`, the result in [1], in experiment [9], in [3], in experiment [4], in [5] and in experiment [6] was inactive. For the same molecule, the outcome in experiment [7] and in [8] was inactive.

For `Cn1cnc2c1c(=O)[nH]c(=O)n2C`, the molecule was classed as inactive in [1], in experiment [2], in experiment [3], in experiment [4], in experiment [5] and in experiment [6]. The molecule was called inactive in experiment [7], in [10] and in [8].

`O=C(O)CN(CC(=O)O)CC(=O)O`: the call in experiment [1], in [2], in experiment [9], in [3], in experiment [5] and in [7] was inactive. Besides, the result in [10] and in experiment [8] was inactive. Also, in experiment [4], the concentration at half-maximal activity (AC50) was 0.386 µM (active).

With `CC(N)=O`, the result in [1], in [2], in [9], in experiment [3], in [4] and in [5] was inactive. The molecule was classed as inactive in experiment [7] and in experiment [8].

`C#CC(O)C(CC)CCCC` (stereo not drawn): the result in experiment [1], in experiment [9], in experiment [3], in [4], in experiment [5] and in experiment [6] was inactive. In addition, the result in experiment [7] was inactive. Further, the values for the AC50 in experiment [10] and in experiment [8] were 67.2 µM (active) and 53.3 µM (active), respectively.

Consider `CS(=O)(=O)c1ccc([C@@H](C[C@H]2CCC(=O)C2)C(=O)Nc2cnccn2)cc1Cl`, for which the molecule was classed as inactive in experiment [1], in [2], in [9], in experiment [3], in [4] and in [5]. The call in [6], in experiment [7] and in [10] was inactive. Besides, the AC50 in [8] was 48.9 µM (active).

With `CC(=O)CC(c1ccccc1)c1c(O)c2ccccc2oc1=O` (stereo not drawn), the molecule was classed as inactive in experiment [1], in experiment [2], in experiment [9], in experiment [3], in experiment [4] and in experiment [5]. Also, the outcome in experiment [7] and in [8] was inactive. Besides, in [8], the AC50 was 27 µM (active).

As for `CCCCOC(=O)CCCCC(=O)OCCCC`, the molecule was classed as inactive in experiment [2], in [9], in experiment [3], in experiment [4], in [5] and in experiment [6]. Also, the call in experiment [7], in [10] and in experiment [8] was inactive.

As to `COC(=O)[C@H]1[C@H]2C[C@@H]3c4[nH]c5cc(OC)ccc5c4CCN3C[C@H]2C[C@@H](OC(=O)c2cc(OC)c(OC)c(OC)c2)[C@@H]1OC`, the molecule was classed as inactive in experiment [2], in [9], in experiment [4], in [5] and in experiment [7]. The AC50 in experiment [8] was 45.5 µM (active).

With `O=C1c2c(O)cccc2Cc2cccc(O)c21`, the outcome in [2], in experiment [3], in experiment [4], in experiment [5], in experiment [6] and in [7] was inactive. Moreover, the molecule was classed as inactive in experiment [8].

For `CCc1cc(C2=C(C(=O)O)N(c3ccccc3C(F)(F)F)S(=O)(=O)c3ccccc32)cc2c1OCO2`, the molecule was called inactive in experiment [2], in experiment [9], in experiment [4], in experiment [5], in [6] and in experiment [7]. Besides, the AC50 in [8] is 66.8 µM (active).

`CC(=O)O`: the molecule was classed as inactive in experiment [2], in experiment [9], in experiment [3], in experiment [4], in experiment [5] and in experiment [7]. For the same molecule, in experiment [8], the call was inactive.

As to `Cc1ccc(-c2cc(C(F)(F)F)nn2-c2ccc(S(N)(=O)=O)cc2)cc1`, the result in experiment [2], in experiment [3], in experiment [4], in [5], in experiment [6] and in experiment [7] was inactive. Also, in experiment [10], the result was inactive. Also, in experiment [8], the AC50 is 5.72 µM (active).

Consider `CCCCC(CC)COC(=O)CCCCCCCC(=O)OCC(CC)CCCC` (stereo not drawn), for which the molecule was classed as inactive in [2], in [3], in [4], in [5], in experiment [6] and in experiment [7]. For the same molecule, the call in experiment [10] and in [8] was inactive.

`NC(=Nc1ccccc1)Nc1ccccc1`: the molecule was called inactive in experiment [2], in [9], in [4], in experiment [5] and in [7]. Also, the AC50 in [8] is 5.38 µM (active).

With `CC(C)c1cccc(C(C)C)c1NC(=O)NS(=O)(=O)c1cc(C(C)(C)O)co1`, the molecule was called inactive in experiment [2], in experiment [3], in experiment [4], in [5], in experiment [7] and in experiment [8].

`CCCCCCCC(=O)OC`: the call in [2], in experiment [9], in [3], in experiment [4], in experiment [5] and in experiment [7] was inactive. The call in [10] and in experiment [8] was inactive.

In the case of `COc1ccc(OC(F)(F)F)cc1CN[C@H]1CCCN[C@H]1c1ccccc1`, the result in experiment [2], in experiment [9], in experiment [3], in [4], in experiment [5] and in [6] was inactive. Moreover, the outcome in experiment [7] and in [10] was inactive. For the same molecule, the concentration at half-maximal activity (AC50) in experiment [8] was 11 µM (active).
